# DRD3 antagonist: D3 dopamine receptor (human) antagonism. P35462. D3R cells, DiscoveRx beta-arrestin luminescence, antagonist mode; hits give low values. max response, negative = inhibition, %. 360,000 compounds, 2.5% hits. AID 652054; in the data active means max response below about -50%; inconclusive means no clear call, values can overlap the other calls; further: on the % scale 0 is the no-effect control and ±100 the full control effect
# Target sequence (P35462 whole entry, looked up): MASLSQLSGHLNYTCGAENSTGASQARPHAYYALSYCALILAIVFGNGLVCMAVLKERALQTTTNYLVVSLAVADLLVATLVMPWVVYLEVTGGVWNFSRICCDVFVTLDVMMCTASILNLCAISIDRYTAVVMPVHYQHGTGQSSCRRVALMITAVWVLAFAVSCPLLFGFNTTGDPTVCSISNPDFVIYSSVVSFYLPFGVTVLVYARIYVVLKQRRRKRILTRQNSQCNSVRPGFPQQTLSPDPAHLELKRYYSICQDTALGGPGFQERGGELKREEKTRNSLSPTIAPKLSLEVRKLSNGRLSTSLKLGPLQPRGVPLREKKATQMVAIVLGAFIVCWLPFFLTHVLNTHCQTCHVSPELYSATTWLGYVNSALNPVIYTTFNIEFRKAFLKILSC
#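 Cells expressing the human receptor were seeded at 1500 cells/well, incubated overnight at 37 degrees C in 5% CO2, then exposed to library compounds with dopamine controls for 90 minutes at 37 degrees C before luminescent detection.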
# SW480 rereplic: inducers of DNA re-replication in SW480 colon cancer cells; SW480 DNA re-replication, Hoechst DNA content imaging, 48 h; Potency, µM (top dose mostly 46.1 µM), for inactives: top-dose re-replication activation, most hits filed as activators; 340,000 compounds, 1.8% hits; further: potency means the concentration at half of the fitted maximal effect; % of control where 0% means no effect; nearly all actives have a fitted effect of over 55% in size
#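 SW480 cells exposed to compounds for 48 hr at 37 C, 5% CO2, then Hoechst-stained 40 min. Nuclear DNA content imaged by fluorescence scanning (405 nm excitation, 500-530 nm emission); re-replication scored as increased high-intensity nuclei.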
# KB-3-1 cytotox: kills parental KB-3-1 adenocarcinoma cells; KB-3-1 viability, CellTiter-Glo ATP luminescence, 72 h; Potency, µM (highest dose often 46.1 µM), most hits filed as cytotoxic; 400,000 compounds, 1.4% hits; AID 1347075; further: potency means the concentration at half of the fitted maximal effect; on the % scale 0 is the no-effect control and ±100 the full control effect; nearly all actives have a fitted effect of over 60% in size
#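 Cells are dispensed, compounds pinned in, plates held at 37 °C for 72 h, then CellTiter-Glo is added and luminescence read after 10 minutes. Cell line: parental KB-3-1 in phenol-red-free DMEM, 10% FBS.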
# D3 ag: D3 dopamine receptor (human) agonism | D3R DiscoveRx beta-arrestin cells, luminescence, 90 min | 410,000 compounds, 0.58% hits | max activation, % | P35462; in the data active means max activation above about 30%; further: 0% is about no effect
#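 Cells at 1500/well, incubated overnight, then treated with pinned compounds (dopamine as control) for 90 min at 37 degrees C. DiscoveRx reagent added for 30 - 60 minutes at room temperature; luminescence read.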
# MCF10A rereplic: induces DNA re-replication in MCF 10a normal breast cells; AID 624296; MCF 10A DNA re-replication, Hoechst nuclear intensity, 48 h; 350,000 compounds, 2.9% hits; Potency, µM (top dose mostly 46.1 µM), for inactives: at the highest dose activity, positive = re-replication, hits mostly activators; further: potency means the concentration at half of the fitted maximal effect; % of control where 0% means no effect; nearly all actives have a fitted effect of over 50% in size
# KB-V1 cytotox: kills drug-selected multidrug resistant KB-V1 cells; AID 1347076; 400,000 compounds, 3.4% hits; KB-V1 MDR cells viability, CellTiter-Glo, 72 h; Potency, µM (doses to about 46.1 µM), actives largely listed as cytotoxic; further: potency means the concentration at half of the fitted maximal effect; on the % scale 0 is the no-effect control and ±100 the full control effect; nearly all actives have a fitted effect of over 60% in size
#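 KB-V1 MDR subline cells in DMEM (phenol-red free, 10% FBS) exposed to compounds in qHTS concentration series for 72 h at 37 degrees C. Viability read by CellTiter-Glo luminescence; concentration-effect curves fitted after normalization and correction.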
# * hit, by the source's call; i = inactive; ? = inconclusive; / = no result given. In the library only some 8.9% were active in any assay of this set; here they are far more common. Unless noted, the call rests on the fitted dose curve; in most records, active means well fitted curve in the direction sought with a large enough effect; inconclusive means small, poorly fitted or top-dose-only effect, or another doubt; inactive means no such curve, though single readings can be large; an effect the other way counts as inactive or inconclusive.
SMILES,DRD3 antagonist,SW480 rereplic,KB-3-1 cytotox,D3 ag,MCF10A rereplic,KB-V1 cytotox
COc1cc(NC(=O)C2CC(=O)NC3=C2C(=O)CCC3)c(OC)cc1Cl (centres undefined),-16,3%,i,39*,18%,i
CCN(CC(=O)Nc1ccc2c(c1)OCCO2)CC(=O)Nc1ccccc1C(F)(F)F,?,-5%,i,-14,6%,12µM*
CCN(CC)CCNC(=O)CCc1c(C)nc2c(c(C)nn2-c2ccc(C)c(C)c2)c1C,?,15µM*,?,-2,20%,i
Cc1ccc(/C=C/C(=O)OCC(=O)NCc2cccs2)o1,10,-19%,i,-1,4%,i
O=C1CC(c2ccc(F)cc2)Sc2ccccc2N1 (centres undefined),-13,0%,i,-24,?,i
Clc1ccc2c(c1)C(N1CCNCC1)=Nc1ccccc1O2,-117*,-14%,i,-85,-4%,?
Cc1cc(C)nc(N2CCCC(C(=O)NCCc3cccc(F)c3)C2)n1 (centres undefined),13,-8%,i,6,-1%,18µM*
NC(=O)CSc1nnc(-c2ccccn2)n1Cc1ccco1,3,-13%,i,10,-3%,i
Cn1nnnc1Sc1ccc([N+](=O)[O-])cc1Cl,3,?,i,2,?,i
COc1ccc(C)cc1NC(=O)COCc1cc(-c2ccc(F)cc2)on1,/,/,i,7,/,i
COc1ccc(CCN2C(=O)c3[nH]nc(-c4ccccc4O)c3C2c2cccc(OC)c2)cc1 (centres undefined),/,/,/,22,/,/
CC(C)C(=O)Nc1ccc2nc(SCCOc3ccccc3)sc2c1,/,/,i,1,/,i
CN(C)c1ccc(CNC(=O)c2cccn2-c2nnc(N3CCCCC3)s2)cc1,/,/,i,-16,/,i
COc1ccccc1NS(=O)(=O)c1cc(NC(=O)c2ccccc2C)ccc1N1CCOCC1,-12,-8%,i,-6,8%,8.2µM*
CCC1=C(c2ccc(C)cc2)S(=O)(=O)N=C1N1CCC(C(=O)Nc2ccccc2F)CC1,/,/,i,4,/,i
S=C(NC1CCCCC1)N1CCc2ccccc2C1,-1,6%,?,-5,-61%,15µM*
COc1ccc(N2CCN(S(=O)(=O)CCNC(=O)c3ccc(C(F)(F)F)cc3)CC2)cc1,/,/,/,2,/,/
COc1ccc(C(=O)COC(=O)c2cccc(-n3cnnn3)c2)c(OC)c1,9,-75%,i,36*,?,i
Cc1oc(-c2ccccc2Cl)nc1CSc1nc2c(c(=O)[nH]1)CCCC2,113,6%,i,30*,-1%,i
S=C(NCCCN1CCOCC1)N(Cc1ccccc1)Cc1ccccc1,-93*,-9%,i,-2,13%,i
O=C(Nc1ccc(N2CCN(C(=O)c3ccc(Cl)cc3)CC2)cc1)c1ccc2c(c1)OCCO2,23,2%,i,43*,6%,i
Cn1cc(S(=O)(=O)N2CCCCC2)cc1C(=O)Nc1ccc(OC(F)(F)F)cc1,/,/,i,-12,/,i
CCN1CCCC1CNC(=O)c1cc(NC(C)=O)c(N(C)C)cc1OC (centres undefined),-88*,-3%,i,-9,1%,i
CCOc1ccc(C(=O)N(CN2CCCC2=O)c2ccc(C)cc2)cc1,17,-2%,i,24,1%,4.6µM*
CC(=O)Nc1ccc(-c2ccnc3c2CC(C(=O)Nc2ccc(Cl)c(C(F)(F)F)c2)O3)cc1 (centres undefined),-66*,/,i,-9,/,?
SMILES,DRD3 antagonist,SW480 rereplic,KB-3-1 cytotox,D3 ag,MCF10A rereplic,KB-V1 cytotox
N#CN=c1snc(-c2ccccc2)n1-c1ccc(Cl)cc1,/,/,i,/,/,i
Nc1nc(CN2CCN(Cc3ccccc3)CC2)nc(N2CCCc3ccccc32)n1,-21,-1%,i,-13,-6%,?
Cc1cccc(N2C(=O)C=CC2=O)c1,-26,?,i,3,21µM*,i
O=C(Cn1nnc(-c2ccccc2NC(=O)c2ccccc2)n1)Nc1ccc2c(c1)OCCO2,-10,0%,?,1,?,i
COc1ccc(-c2ccc(=O)n(CC(=O)Nc3ccc(N(C)C)cc3)n2)cc1,/,/,i,7,/,i
Cc1ccc2onc(CC(=O)N3CCN(c4ccccc4)CC3)c2c1,/,/,i,-3,/,i
COc1ccccc1NC(=O)Cn1c(C)cc(C)c(C#N)c1=O,/,/,i,5,/,?
Cc1ccc(C)c(N=Nc2nc3ccccc3n2C)c1,-27,?,i,24,?,15µM*
Cc1ccc(S(=O)(=O)NCc2ccccc2)cc1C(=O)N1CCCCCCC1,6,?,i,-3,25%,9.2µM*
CC(C)c1ccc(C(=O)CC2(O)C(=O)N(CCc3ccccc3)c3ccc(Cl)cc32)cc1 (centres undefined),/,/,?,2,/,?
C=CCN1C(C(=O)c2ccccc2)=C(OC(=O)COc2ccccc2)c2ccccc2S1(=O)=O,-19,?,?,-1,?,12µM*
Cc1cc(C)cc(NC(=O)C2CC(=O)N(c3ccccc3)C2)c1 (centres undefined),/,/,i,-11,/,i
O=C(NCCN1CCN(c2cccc(Cl)c2)CC1)Nc1ccccc1,-91*,1%,i,-4,-16%,i
O=[N+]([O-])c1cccc(/C=N\N2CCN(Cc3ccccc3Cl)CC2)c1,-78*,-6%,i,-1,?,i
CCOC(=O)CC(=O)CSc1nc(-c2ccc3c(c2)OCO3)cc(C(F)(F)F)c1C#N,-26,?,i,-8,6.3µM*,i
COc1ccccc1/C=N/NC(=O)COCC(=O)N/N=C/c1ccccc1OC,10,-2%,i,-4,2%,i
Cc1cc(/C=C2\SC(=S)N(C)C2=O)c(C)n1-c1ccccc1O,3,12µM*,?,13,13µM*,?
CC(C)(C)OC(=O)N1CCC(c2nnc(SCc3ccccc3F)o2)CC1,/,/,i,-14,/,?
Cc1ccc(S(=O)(=O)N2CCN(CC(=O)Nc3ccc([N+](=O)[O-])cc3)CC2)cc1C,0,-81%,i,-2,-13%,18µM*
O=C1CC(c2ccccc2)=C(c2ccccc2)C1c1ccccc1 (centres undefined),-22,?,?,-5,?,10µM*
COc1ccc(Br)cc1CNC(=O)CSc1cc(=O)n(C)c2ccccc12,/,/,i,-6,/,i
